Screens from PubChem.
A selection: hits, their analogues and other compounds. The true share with any hit is near 2.8%.
SNCA expr inhib = reduces expression of the alpha-synuclein gene; AID 1671194; Potency, µM (doses to about 57.2 µM), inactives show top-dose activity change, negative = inhibition, most hits filed as inhibitors; HEK-293 SNCA-luciferase knock-in, luminescence, 24 h; 0.17% of 140,000 active;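 note: potency is the fitted concentration of half-maximal effect; plate controls were DMSO cells for no effect and cell-free wells for full effect; nearly all actives have a fitted effect of over 45% in size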
SNCA viab count = counter-screen for SNCA expression inhibitors: cell viability; HEK-293-SNCA-luc viability, GF-AFC fluorescence, 24 h; Potency, µM (top dose mostly 57.1 µM), for inactives: at the top dose activity change, negative = cytotoxicity, most hits filed as cytotoxic; 0.12% of 150,000 active;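 note: potency is the fitted concentration of half-maximal effect; 0% = DMSO-treated cells and -100% = medium-only wells without cells; nearly all actives have a fitted effect of over 30% in size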
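HEK-293-SNCA-luc cells (1500/well) plated 24 h, then exposed 24 h to a dilution series; GF-AFC added 30 min at 37C, fluorescence 405/540 nm; normalised to medium-only and DMSO wells, Hill fit.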
IP6K1 inhibitor = blocks human inositol hexakisphosphate kinase 1. IP6K1 kinase, ADP-Glo luminescence, 2 h; stronger effect = lower value. AID 1645851. 0.81% of 140,000 active. activity change, % (series mostly up to about 58 µM); in the data active = activity change below about -25%; note: % is set by controls: 0 for no effect and ±100 for the full control effect
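ADP-Glo luminescence measures ADP made by human IP6K1 during a 2 h RT reaction with ATP/IP6 (mix at 1.3 mM/130 uM); top library doses 57.5 and 19.1 uM final.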
KDM5B inhibitor = KDM5B demethylase inhibition; KDM5B demethylase, FDH-coupled NADH fluorescence (FDH is formaldehyde dehydrogenase); AID 1347165; Potency, µM (series often up to 57.7 µM), hits mostly inhibitors; Q9UGL1; 2.6% of 220,000 active; note: potency is the fitted concentration of half-maximal effect; 0% is about no effect; nearly all actives have a fitted effect of over 70% in size
Target sequence (Q9UGL1 whole entry, looked up): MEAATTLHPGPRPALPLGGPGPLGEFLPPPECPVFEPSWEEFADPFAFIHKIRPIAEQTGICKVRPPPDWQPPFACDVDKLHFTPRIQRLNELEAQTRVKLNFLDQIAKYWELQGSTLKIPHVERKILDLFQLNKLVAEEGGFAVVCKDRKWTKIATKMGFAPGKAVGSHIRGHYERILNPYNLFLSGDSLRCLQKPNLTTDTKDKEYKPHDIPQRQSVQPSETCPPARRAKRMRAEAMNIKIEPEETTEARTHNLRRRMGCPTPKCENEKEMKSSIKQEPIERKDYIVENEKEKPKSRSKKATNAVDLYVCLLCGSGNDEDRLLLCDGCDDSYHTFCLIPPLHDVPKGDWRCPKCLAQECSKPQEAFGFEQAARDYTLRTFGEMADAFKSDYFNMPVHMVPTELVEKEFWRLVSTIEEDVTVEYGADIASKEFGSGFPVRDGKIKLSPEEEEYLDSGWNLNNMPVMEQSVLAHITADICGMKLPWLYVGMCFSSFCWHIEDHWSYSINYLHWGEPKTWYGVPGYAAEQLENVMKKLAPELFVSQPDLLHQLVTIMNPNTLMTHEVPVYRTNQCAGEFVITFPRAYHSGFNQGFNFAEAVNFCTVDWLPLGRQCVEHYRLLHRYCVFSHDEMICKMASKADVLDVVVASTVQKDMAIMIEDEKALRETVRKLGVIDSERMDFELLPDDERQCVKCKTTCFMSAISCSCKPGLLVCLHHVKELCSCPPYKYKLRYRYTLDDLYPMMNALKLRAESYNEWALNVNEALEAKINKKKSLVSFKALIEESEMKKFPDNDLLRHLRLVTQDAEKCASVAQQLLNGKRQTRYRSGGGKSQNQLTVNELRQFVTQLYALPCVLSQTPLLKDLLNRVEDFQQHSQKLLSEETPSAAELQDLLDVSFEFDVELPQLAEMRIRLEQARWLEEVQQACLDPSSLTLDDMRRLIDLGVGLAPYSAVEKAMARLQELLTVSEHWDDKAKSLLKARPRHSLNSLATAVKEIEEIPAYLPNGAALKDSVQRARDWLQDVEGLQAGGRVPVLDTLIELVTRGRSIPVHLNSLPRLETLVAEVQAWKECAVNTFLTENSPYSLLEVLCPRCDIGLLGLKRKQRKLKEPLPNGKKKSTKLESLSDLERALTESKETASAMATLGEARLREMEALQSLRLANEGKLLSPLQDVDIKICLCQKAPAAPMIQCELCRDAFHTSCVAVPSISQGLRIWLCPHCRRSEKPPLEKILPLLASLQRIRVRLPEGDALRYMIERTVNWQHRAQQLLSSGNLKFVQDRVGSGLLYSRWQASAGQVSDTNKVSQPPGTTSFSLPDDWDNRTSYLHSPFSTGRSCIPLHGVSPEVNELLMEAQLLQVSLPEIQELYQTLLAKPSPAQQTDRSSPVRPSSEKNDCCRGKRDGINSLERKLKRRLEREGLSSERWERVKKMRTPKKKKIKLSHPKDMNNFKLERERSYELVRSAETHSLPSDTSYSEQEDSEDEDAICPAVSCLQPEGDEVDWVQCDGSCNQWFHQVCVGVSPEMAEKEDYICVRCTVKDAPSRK
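qHTS format, multiple compound concentrations. Buffer 50 mM HEPES pH 7.5/0.01% Tween-20; 200 nM KDM5BΔAP final; 10 min compound preincubation; substrate-mix levels 12.5 µM peptide, 25 µM α-KG, 0.25 mM NAD⁺; 30 min RT; ΔRFU.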
* = called active by the depositor; i = inactive; u = inconclusive; x = no result given; [ ] = dose if it differs, or a comment. Unless noted, calls come from the whole dose curve; as a rule, active = well fitted curve in the direction sought with a large enough effect; inconclusive = small, poorly fitted or top-dose-only effect, or another doubt; inactive = no such curve, though single readings can be large; an effect the other way counts as inactive or inconclusive.

SMILES	SNCA expr inhib	SNCA viab count	IP6K1 inhibitor	KDM5B inhibitor
Cc1cccc2nnc(N3CCCN(C(=O)c4ccccc4Cl)CC3)n12	7.8%	-0.9%	17.1	22.4µM*
CCOc1cccc(-c2noc(-c3nnn4c3COC(c3ccc(Cl)cc3)C4)n2)c1 (configuration not stated)	u	4.3%	-0.3	22.4µM*
COCc1ccc2c(c1)c(OC(C)(C)C(=O)Nc1ccccn1)nn2Cc1ccccc1	-10.1%[87.6 µM]	-17.8%[87.6 µM]	-10.6	u
N#Cc1ccc(CN2CCC3(CC2)COc2ccccc2C(=O)N3)cc1	19.6%	-2.2%	15.7	i
COc1cnn(-c2cccc(C(F)(F)F)c2)c(=O)c1Cl	x	x	x	i
CCC(O)CCCCCCCC(O)CC (configuration not stated)	x	x	x	i
COc1ccc(/C=C/c2ccc3c(c2)C(=O)N2CC[C@H](NC(=O)COCC(=O)O)[C@H]2C(=O)N3)cc1	-19.9%	-1.7%	-5.2	22.4µM*
Cc1noc(C)c1-c1cc(-c2ccccc2O)cn2cncc12	-12.0%[87.6 µM]	2.5%[87.6 µM]	-6.5	i
COc1ccc2[nH]c(C(=O)N[C@H]3COC[C@H]3Cc3cc(C)no3)c(C)c2c1	14.9%	5.5%	0.3	22.4µM*
CCc1nc(C)cc(-c2cc(OC)c(OC)c(OC)c2)n1	17.3%	-3.4%	34.0	25.1µM*
Cc1ccc(CNC(=O)c2ccc(-c3nnc4ccc(NC(=O)C5CCC5)cn34)cc2)cc1	0.7%	-3.2%	5.9	u
O=C(NCCc1nc(-c2cccnc2)no1)C1NCCc2[nH]cnc21 (configuration not stated)	u	-0.6%	13.8	i
CN(C)C(=O)N1CCC2(CC1)CN(C(=O)c1ccnc(N)c1)Cc1ccccc1O2	-12.0%	2.4%	-2.4	79.4µM*
CCc1ccc(NC(=O)CC2C(=O)NCCN2C(=O)c2ccc(F)cc2)cc1 (configuration not stated)	-2.8%	17.3%	16.0	i
COc1cc(F)ccc1-c1ccnc2nc(CC(C)C)nn12	-28.1%	4.9%	10.5	28.2µM*
COc1ccccc1CCC(=O)N1CCN(C(=O)c2ccccc2)CC1	x	x	x	i
Cc1nnc(-c2cc(-c3ccc(N4CCOCC4)cc3)ccn2)n1Cc1ccccc1	5.1%[87.6 µM]	-6.4%[87.6 µM]	-4.8	20µM*
Cn1nccc1CN1CCC2(COc3ccccc3C(=O)N2)C1 (configuration not stated)	-11.1%[87.6 µM]	2.4%[87.6 µM]	10.7	u
O=C(NCCc1nc(-c2cccnc2)n[nH]1)C1NCCc2[nH]cnc21 (configuration not stated)	-23.8%	-13.9%	6.4	7.94µM*
CN1CCC(CNc2nccc(C3(c4ccccc4Cl)CCNCC3)n2)C1 (configuration not stated)	-22.3%	-3.2%	5.4	u
COc1cccc2c1cc1c(=O)n(CC(=O)N3CCN(c4cc(Cl)ccc4C)CC3)nc(C)n12	18.9%	3.3%	-8.4	u
COC(=O)c1ccccc1S(=O)(=O)N1CCC(C(=O)NCc2ccccn2)CC1	x	x	x	i
Cn1cc(CN2CCNc3cnc(-c4ccccc4)cc3C2)cn1	-28.1%[87.6 µM]	-7.4%[87.6 µM]	-21.4	28.2µM*
O=c1c2nc(-c3ccccc3)ccc2ncn1Cc1ccccn1	-18.6%[87.6 µM]	-4.9%[87.6 µM]	18.4	39.8µM*
O=C(O)c1ccccc1NS(=O)(=O)c1ccc(N/N=C/c2cccs2)c([N+](=O)[O-])c1	x	x	x	i
SMILES	SNCA expr inhib	SNCA viab count	IP6K1 inhibitor	KDM5B inhibitor
O=C(C(Cc1ccccc1)N/C=C/C(=O)C(F)(F)F)N1CCN(CCc2ccccc2)CC1 (configuration not stated)	x	x	x	i
C=CCOC(=O)C1=C(C)N=C2SC=C(CC(=O)N3CCCC3)N2C1c1cc(OC)cc(OC)c1 (configuration not stated)	16.6%	-6.0%	-1.6	i
COc1ccccc1-c1cnc(NC(=O)c2cnccn2)c2c1CCO2	30.3%[87.6 µM]	-8.5%[87.6 µM]	15.3	35.5µM*
COc1ccc2cc(CN3CCC(OC)CC3)c(-c3cccc(C)c3)nc2c1	-1.4%	-19.3%	12.6	25.1µM*
O=C(c1ccc2nc(-c3ccc(F)cc3)cn2c1)N1C[C@@H]2CCCN[C@@H]2C1	18.7%	4.8%	-6.6	28.2µM*
COc1ccc(-c2nc3cc(C)ccc3cc2CN2CCC[C@@H]2CO)cc1OC	-8.5%	-0.1%	17.3	u
CCOc1ccc(NS(=O)(=O)c2cccc(C(=O)Nc3ccc4oc(C)nc4c3)c2)cc1	x	x	x	i
Cn1cnc2cc(-c3cccc4[nH]ncc34)cc(C(=O)NCc3cccnc3)c21	-4.9%[87.6 µM]	-7.0%[87.6 µM]	-2.6	39.8µM*
CN(C)CCNC(=O)c1nc2nc(-c3ccccc3)c(Cl)cc2n1C	31.8%[87.6 µM]	0.9%[87.6 µM]	11.6	39.8µM*
